What all share (conditions): mRNA level, 48 h; actives raise or lower the signal
Read-out in assay [1]: Bcl-2 (BAX) gene, BAX (gene 581)
Briefly: LTEA_HepaRG_BAX: Life Technologies and Expression Analysis (LTEA) Assay for Bcl-2 (BAX) gene using HepaRG (AID 2283470). An outline of the steps:
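Human HepaRG cells treated in duplicate for 48 h across eight concentrations (max 100 uM, 0.5% DMSO); BAX expression measured by qRT-PCR.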

Read-out in assay [2]: adenosine kinase (ADK) gene, ADK (gene 132)
Briefly: LTEA_HepaRG_ADK: Life Technologies and Expression Analysis (LTEA) Assay for adenosine kinase (ADK) gene using HepaRG (AID 2283471). An outline of the steps: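 HepaRG (human liver), 48 h chemical exposure, 8-pt half-log series, top 100 uM, 0.5% DMSO vehicle. Readout: ADK mRNA by qRT-PCR vs housekeeping genes; bidirectional curve fit relative to DMSO baseline.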

Read-out in assay [3]: Alpha-fetoprotein (AFP) gene, AFP (gene 174)
Briefly: LTEA_HepaRG_AFP: Life Technologies and Expression Analysis (LTEA) Assay for Alpha-fetoprotein (AFP) gene using HepaRG (AID 2283472). An outline of the steps:
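Measures AFP mRNA change in HepaRG after 48 h chemical exposure (8 half-log concentrations, highest 100 uM, 0.5% DMSO). Fold change relative to DMSO, fitted in both directions.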

Read-out in assay [4]: BCL2L11 (gene 10018)
Briefly: LTEA_HepaRG_BCL2L11: Life Technologies and Expression Analysis (LTEA) Assay for Bcl-2 (BCL2L11) gene using HepaRG (AID 2283473). An outline of the steps:
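HepaRG, 48 h exposure, 8-pt half-log series from 100 uM in 0.5% DMSO, duplicates; qRT-PCR (Fluidigm TaqMan) for BCL2L11, housekeeping-normalized; bidirectional curve fit relative to DMSO baseline.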

Read-out in assay [5]: Apolipoprotein A-V (APOA5) gene, APOA5 (gene 116519)
Briefly: LTEA_HepaRG_APOA5: Life Technologies and Expression Analysis (LTEA) Assay for Apolipoprotein A-V (APOA5) gene using HepaRG (AID 2283474). An outline of the steps: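 HepaRG, 48 h chemical exposure in serum-free induction medium, 8-pt half-log series (top 100 uM), 0.5% DMSO vehicle, duplicates. Readout: APOA5 mRNA by qRT-PCR, housekeeping-normalized; bidirectional fit vs DMSO baseline.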

Read-out in assay [6]: Apoptosis regulator Bcl-2 (Homo sapiens) (UniProt P10415)
Briefly: LTEA_HepaRG_BCL2: Life Technologies and Expression Analysis (LTEA) Assay for Bcl-2 gene using HepaRG (AID 2283475). The method in brief: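 Each chemical was tested in duplicate on HepaRG cultures held in serum-free induction medium for 48 h, highest concentration 100 uM with half-log dilutions. Transcript levels came from multiplexed qRT-PCR, normalised to housekeeping genes; activity was scored in either direction relative to DMSO.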

Read-out in assay [7]: Bcl-2 (BID) gene, BID (gene 637)
Briefly: LTEA_HepaRG_BID: Life Technologies and Expression Analysis (LTEA) Assay for Bcl-2 (BID) gene using HepaRG (AID 2283476). The method in brief:
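Assay used HepaRG hepatic cells treated 48 h in serum-free medium with half-log dilutions from 100 uM. Endpoint: BID mRNA, qRT-PCR, normalized to ACTB/GAPDH/POLR2A.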

Read-out in assay [8]: Caspase-3 (Homo sapiens) (UniProt P42574)
Briefly: LTEA_HepaRG_CASP3: Life Technologies and Expression Analysis (LTEA) Assay for cysteine-aspartic acid protease (CASP3) using HepaRG (AID 2283477). An outline of the steps:
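HepaRG, 48 h exposure, 8 conc. (top 100 uM, half-log steps, duplicate), 0.5% DMSO vehicle; qRT-PCR of CASP3 transcript, housekeeping-normalised (ACTB/GAPDH/POLR2A); bidirectional curve fit vs DMSO baseline.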

Read-out in assay [9]: Cytochrome P450 (CYP24A1), CYP24A1 (gene 1591)
Briefly: LTEA_HepaRG_CYP24A1: Life Technologies and Expression Analysis (LTEA) Assay for Cytochrome P450 (CYP24A1) using HepaRG (AID 2283478). An outline of the steps:
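qRT-PCR read-out: CYP24A1 transcript levels normalized to three housekeeping genes, bidirectional curve fits against 0.5% DMSO baseline. Human HepaRG cells treated 48 h with chemicals at eight concentrations from 100 uM in half-log steps.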

Read-out in assay [10]: Cytochrome P450 (CYP1A2), CYP1A2 (gene 1544)
Briefly: LTEA_HepaRG_CYP1A2: Life Technologies and Expression Analysis (LTEA) Assay for Cytochrome P450 (CYP1A2) using HepaRG (AID 2283479). The method in brief: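 HepaRG, 48 h exposure, top 100 uM, half-log 8-pt, 0.5% DMSO vehicle, duplicates. Readout: TaqMan qRT-PCR of CYP1A2 mRNA, housekeeping-normalized (ACTB/GAPDH/POLR2A). Gain/loss fit relative to DMSO baseline.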

Read-out in assay [11]: cysteine-aspartic acid protease (CASP8), CASP8 (gene 841)
Briefly: LTEA_HepaRG_CASP8: Life Technologies and Expression Analysis (LTEA) Assay for cysteine-aspartic acid protease (CASP8) using HepaRG (AID 2283480). The method in brief:
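CASP8 transcript measured by TaqMan qRT-PCR with ACTB/GAPDH/POLR2A normalization, after 48 h chemical exposure of HepaRG cells in serum-free induction medium. Eight concentrations, top 100 uM, half-log steps, 0.5% DMSO vehicle; fits in both directions versus DMSO.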

Read-out in assay [12]: Cytochrome P450 (CYP2B6), CYP2B6 (gene 1555)
Briefly: LTEA_HepaRG_CYP2B6: Life Technologies and Expression Analysis (LTEA) Assay for Cytochrome P450 (CYP2B6) using HepaRG (AID 2283481). The method in brief: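 Read-out is CYP2B6 mRNA by TaqMan qRT-PCR, normalized to three housekeeping genes and fitted bidirectionally against 0.5% DMSO baseline. Human HepaRG cells received test chemicals for 48 h, top concentration 100 uM, half-log dilutions.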

Read-out in assay [13]: Cytochrome P450 2C19 (Homo sapiens) (UniProt P33261)
Briefly: LTEA_HepaRG_CYP2C19: Life Technologies and Expression Analysis (LTEA) Assay for CYP2C19 using HepaRG (AID 2283482). The method in brief: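 HepaRG, 48 h chemical exposure, 8-pt half-log series from 100 uM in 0.5% DMSO, duplicates. Readout: CYP2C19 mRNA by TaqMan qRT-PCR, housekeeping-normalized. Bidirectional fit vs DMSO baseline; phenobarbital 1mM as induction control.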

Read-out in assay [14]: CYP2C8 (gene 1558)
Briefly: LTEA_HepaRG_CYP2C8: Life Technologies and Expression Analysis (LTEA) Assay for CYP2C8 using HepaRG (AID 2283483). The method in brief:
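CYP2C8 expression measured by TaqMan qRT-PCR and normalized to three housekeeping genes. HepaRG cultures were treated for 48 h with an eight-point half-log series topping at 100 uM, vehicle 0.5% DMSO, duplicates; fitted both directions against DMSO.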

Read-out in assay [15]: CYP2C9 (gene 1559)
Briefly: LTEA_HepaRG_CYP2C9: Life Technologies and Expression Analysis (LTEA) Assay for CYP2C9 using HepaRG (AID 2283484). The method in brief: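 CYP2C9 transcript level, quantified by TaqMan qRT-PCR against three housekeeping genes, was fitted bidirectionally relative to 0.5% DMSO. HepaRG cultures were treated 48 h, in duplicate, at eight half-log concentrations topping at 100 uM.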

Read-out in assay [16]: CYP2E1 (gene 1571)
Briefly: LTEA_HepaRG_CYP2E1: Life Technologies and Expression Analysis (LTEA) Assay for CYP2E1 using HepaRG (AID 2283485). An outline of the steps:
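Assay uses 48 h exposure of HepaRG hepatic cells, eight concentrations to 100 uM. Expression of CYP2E1 is quantified by TaqMan qRT-PCR with ACTB, GAPDH and POLR2A normalization; curves fitted in both directions relative to vehicle.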

Read-out in assay [17]: Cytochrome P450 3A4 (Homo sapiens) (UniProt P08684)
Briefly: LTEA_HepaRG_CYP3A4: Life Technologies and Expression Analysis (LTEA) Assay for CYP3A4 using HepaRG (AID 2283487). The method in brief:
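CYP3A4 transcript measured by TaqMan qRT-PCR and normalized to three housekeeping genes after 48 h chemical exposure of human HepaRG cells. Top concentration 100 uM, half-log steps, 0.5% DMSO vehicle; gain or loss fitted against DMSO baseline.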

Read-out in assay [18]: Pro-epidermal growth factor (Homo sapiens) (UniProt P01133)
Briefly: LTEA_HepaRG_EGF: Life Technologies and Expression Analysis (LTEA) Assay for Epidermal growth factor (EGF) using HepaRG (AID 2283489). An outline of the steps:
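qRT-PCR readout of EGF transcript after 48 h chemical exposure of HepaRG cells; eight concentrations from 100 uM down in half-log steps, duplicate wells, 0.5% DMSO vehicle. Bidirectional curve fitting against DMSO baseline.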

Read-out in assay [19]: CYP4A11 (gene 1579)
Briefly: LTEA_HepaRG_CYP4A11: Life Technologies and Expression Analysis (LTEA) Assay for CYP4A11 using HepaRG (AID 2283486). The method in brief:
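CYP4A11 transcript levels were quantified by TaqMan qRT-PCR after HepaRG human liver cells were treated for 48 hours with test chemicals (top 100 uM, half-log dilutions, 0.5% DMSO). Gain or loss of signal was fitted relative to DMSO.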

Read-out in assay [20]: DNA damage-inducible transcript 3 (DDIT3), DDIT3 (gene 1649)
Briefly: LTEA_HepaRG_DDIT3: Life Technologies and Expression Analysis (LTEA) Assay for DNA damage-inducible transcript 3 (DDIT3) using HepaRG (AID 2283488). The method in brief:
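Eight-point concentration-response (100 uM highest, half-log dilutions) in HepaRG, 48 h, duplicate wells. Endpoint: qRT-PCR mRNA, normalized (ACTB, GAPDH, POLR2A), bidirectional fitting with DMSO as baseline.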

Calls of active or inactive are those of the source. The calls were made as follows: active = hit-call score of the fitted dose curve at least 0.9, where 1 is the maximum; inactive = score below 0.9.

In general, AC50 refers to the concentration giving half of the maximal activity seen.

Chain of Apoptosis regulator Bcl-2 (Homo sapiens) (P10415 whole entry, looked up): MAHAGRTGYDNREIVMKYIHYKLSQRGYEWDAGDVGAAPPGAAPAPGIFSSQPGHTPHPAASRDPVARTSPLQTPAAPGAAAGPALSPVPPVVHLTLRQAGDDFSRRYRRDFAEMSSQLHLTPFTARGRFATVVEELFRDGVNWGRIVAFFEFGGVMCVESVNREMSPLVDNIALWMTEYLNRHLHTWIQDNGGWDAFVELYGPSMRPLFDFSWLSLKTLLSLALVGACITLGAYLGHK
Chain of Cytochrome P450 2C19 (Homo sapiens) (P33261 whole entry, looked up): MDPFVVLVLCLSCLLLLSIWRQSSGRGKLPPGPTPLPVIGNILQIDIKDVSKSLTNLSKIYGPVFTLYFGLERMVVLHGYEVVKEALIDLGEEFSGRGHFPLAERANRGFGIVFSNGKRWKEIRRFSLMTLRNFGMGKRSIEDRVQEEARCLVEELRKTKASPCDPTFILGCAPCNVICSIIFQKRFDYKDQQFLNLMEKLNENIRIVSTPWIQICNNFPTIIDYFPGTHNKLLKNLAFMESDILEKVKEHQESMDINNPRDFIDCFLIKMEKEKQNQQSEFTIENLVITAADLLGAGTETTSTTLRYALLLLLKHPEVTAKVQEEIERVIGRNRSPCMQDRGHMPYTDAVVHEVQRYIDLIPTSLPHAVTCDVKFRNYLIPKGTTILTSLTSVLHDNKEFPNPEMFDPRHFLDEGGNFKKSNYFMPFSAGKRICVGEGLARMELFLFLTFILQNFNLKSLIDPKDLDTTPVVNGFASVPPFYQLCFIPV
Chain of Caspase-3 (Homo sapiens) (P42574 whole entry, looked up): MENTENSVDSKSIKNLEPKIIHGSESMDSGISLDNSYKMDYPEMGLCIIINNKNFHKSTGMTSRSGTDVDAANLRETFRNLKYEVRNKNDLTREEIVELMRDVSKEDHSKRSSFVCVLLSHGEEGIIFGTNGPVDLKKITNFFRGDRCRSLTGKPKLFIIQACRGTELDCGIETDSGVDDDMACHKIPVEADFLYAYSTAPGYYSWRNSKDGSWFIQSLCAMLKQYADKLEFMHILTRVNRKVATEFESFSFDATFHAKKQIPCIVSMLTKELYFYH
Chain of Cytochrome P450 3A4 (Homo sapiens) (P08684 whole entry, looked up): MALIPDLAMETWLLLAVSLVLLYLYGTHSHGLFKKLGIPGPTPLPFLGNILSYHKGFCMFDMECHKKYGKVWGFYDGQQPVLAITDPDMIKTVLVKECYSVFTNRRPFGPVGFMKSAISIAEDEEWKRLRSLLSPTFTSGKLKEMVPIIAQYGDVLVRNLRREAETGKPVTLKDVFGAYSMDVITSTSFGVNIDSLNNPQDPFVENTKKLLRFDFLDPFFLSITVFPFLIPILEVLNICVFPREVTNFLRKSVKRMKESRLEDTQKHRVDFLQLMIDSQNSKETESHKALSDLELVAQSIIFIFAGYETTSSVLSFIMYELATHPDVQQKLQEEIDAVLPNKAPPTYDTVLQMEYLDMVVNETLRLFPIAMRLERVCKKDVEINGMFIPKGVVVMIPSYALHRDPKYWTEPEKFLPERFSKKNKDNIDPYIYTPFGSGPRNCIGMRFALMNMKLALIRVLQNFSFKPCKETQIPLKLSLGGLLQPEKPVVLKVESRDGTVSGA

On to `O=NO`, for which the call in [1], in assay [2], in assay [3], in assay [4], in assay [5] and in assay [6] was inactive. Further, the compound was classed as inactive in [7], in assay [8], in [9], in assay [10], in assay [11] and in assay [12]. Moreover, the compound was classed as inactive in [13], in [14], in assay [15], in assay [16], in [17] and in assay [18].

Consider `CCCCOC(=O)CCCCC(=O)OCCCC`, for which the outcome in [1], in assay [2], in assay [3], in assay [4], in assay [5] and in assay [6] was inactive. Further, the outcome in [7], in assay [8], in assay [9], in assay [11], in [12] and in [13] was inactive. Moreover, the result in assay [14], in [15], in assay [16], in assay [19], in [17] and in assay [20] was inactive. Also, the outcome in assay [18] was inactive. Also, in [10], the AC50 is 50 µM (active).

Consider `Cc1ccc(-c2cc(C(F)(F)F)nn2-c2ccc(S(N)(=O)=O)cc2)cc1`, for which the outcome in assay [1], in assay [3], in assay [5], in [6], in assay [7] and in assay [8] was inactive. Moreover, the call in assay [9], in assay [11], in assay [14], in assay [15] and in [18] was inactive. Besides, the AC50 was 93.8 µM (active) in assay [2]; 82.5 µM (active) in assay [4]; 15.8 µM (active) in assay [10]; 90.2 µM (active) in assay [12]; 23.6 µM (active) in [13]; 38.2 µM (active) in [16]. Further, in [19], the AC50 was 6 µM (active).

(Values after PubChem BioAssay (EPA / NIEHS).)
